Six1-Eya2 blk: Six1/Eya2 interaction inhibition; actives 0.56% (n = 360,000); activity change, % (test concentration not listed); AlphaScreen GST-Six1/His-Eya2 binding, biochemical; hits give low values; Q15475+O00167; AID 651725; further: on the % scale 0 is the no-effect control and ±100 the full control effect
Target sequence (O00167 whole entry, looked up): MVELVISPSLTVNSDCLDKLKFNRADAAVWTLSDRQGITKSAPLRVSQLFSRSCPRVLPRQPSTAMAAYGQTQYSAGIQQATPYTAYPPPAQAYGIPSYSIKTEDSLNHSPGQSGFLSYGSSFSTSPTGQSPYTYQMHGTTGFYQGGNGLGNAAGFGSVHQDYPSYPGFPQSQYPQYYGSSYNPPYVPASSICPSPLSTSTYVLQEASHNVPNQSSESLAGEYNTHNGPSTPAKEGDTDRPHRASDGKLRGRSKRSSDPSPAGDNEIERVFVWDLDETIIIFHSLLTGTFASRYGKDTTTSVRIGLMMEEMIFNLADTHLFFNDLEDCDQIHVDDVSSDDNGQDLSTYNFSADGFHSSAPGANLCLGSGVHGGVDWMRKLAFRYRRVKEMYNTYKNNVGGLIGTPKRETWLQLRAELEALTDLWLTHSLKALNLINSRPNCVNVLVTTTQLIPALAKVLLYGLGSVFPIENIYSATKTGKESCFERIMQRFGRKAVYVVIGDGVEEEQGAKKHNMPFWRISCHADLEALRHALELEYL
Target sequence (Q15475 whole entry, looked up): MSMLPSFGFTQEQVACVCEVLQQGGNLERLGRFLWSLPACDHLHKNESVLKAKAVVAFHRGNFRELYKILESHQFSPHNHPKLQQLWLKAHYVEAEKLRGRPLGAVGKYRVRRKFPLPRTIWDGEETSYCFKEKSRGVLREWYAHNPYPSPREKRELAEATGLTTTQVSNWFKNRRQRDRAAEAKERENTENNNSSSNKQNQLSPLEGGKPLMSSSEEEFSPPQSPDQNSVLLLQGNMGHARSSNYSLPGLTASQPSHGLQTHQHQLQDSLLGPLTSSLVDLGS
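GST-Six1 + His-Eya2 (5X stock: 250/500 nM); Tris pH 8.0, 300 mM NaCl, 0.05% BSA, 0.02% Tween 20; GSH donor/Ni acceptor beads; 1 h 37 °C dark; AlphaScreen readout.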
Mito fusion yeast: inhibitors of mitochondrial division or activators of mitochondrial fusion; AID 485298; actives 0.23% (n = 320,000); S. cerevisiae fusion-defective mutant growth rescue, CellTiterGlo 48 h; Potency, µM (doses to about 46.1 µM), for inactives: at the highest dose growth rescue (activation), most hits filed as activators; active means well fitted activation curve with a large enough effect; inconclusive means small, poorly fitted or top-dose-only effect; inactive means no such curve, though single readings can be large or run the other way; further: potency means the concentration at half of the fitted maximal effect; % of control where 0% means no effect; nearly all actives have a fitted effect of over 45% in size
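Yeast fusion mutant, YPEG (non-fermentable carbon), compound, 48 h at 37C non-permissive; CellTiterGlo added, 10 min RT, luminescence read. Rescued growth = division inhibition.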
CtBP-E1A inh: CtBP/E1A binding inhibition | AlphaScreen GST-E1A/His-CtBP binding, 1536-well; hits give low values | activity change, % (no concentration beside the values) | actives 0.49% (n = 340,000); further: on the % scale 0 is the no-effect control and ±100 the full control effect
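Protein mix (5X: 125 nM each GST-E1A, His-CtBP) was incubated with pinned compound 2 h at 37 deg C in dark, in 50 mM Tris pH 8.0 buffer with 300 mM NaCl. Glutathione donor and nickel acceptor beads followed; AlphaScreen signal read after 1 h.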
uPA surface inh: blocks generation of uPA at the cell surface. cell surface uPA generation assay, qHTS. Potency, µM (doses to about 38.3 µM), for the others: at the top dose activity change, negative = inhibition, actives largely listed as inhibitors. actives 0.31% (n = 330,000). AID 540303; active means well fitted inhibition curve with a large enough effect; inconclusive means small, poorly fitted or top-dose-only effect; inactive means no such curve, though single readings can be large or run the other way; tested in mouse RAW 264.7 cells; further: potency means the concentration at half of the fitted maximal effect; on the % scale 0 is the no-effect control and ±100 the full control effect; nearly all actives have a fitted effect of over 55% in size
MBNL1-CUG inh: inhibitors of human MBNL1 binding to CUG repeat RNA | TR-FRET MBNL1-His/biotin-(CUG)12 binding, 665/545 ratio | Potency, µM (highest dose often 57.5 µM), inactives show at the highest dose activity change, negative = inhibition, usual class: inhibitors | actives 0.036% (n = 280,000); active means well fitted inhibition curve with a large enough effect in the signal ratio, with a control signal flat, not every such curve was filed as active; inconclusive means small, poorly fitted or top-dose-only effect, or effect the other way, or a change in a side signal; inactive means no such curve, though single readings can be large or run the other way; the % refers to the signal ratio; further: potency means the concentration at half of the fitted maximal effect; on the % scale 0 is the no-effect control and ±100 the full control effect
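Compound titration spanned 92 nM–58 uM against the MBNL1-His/biotin-(CUG)12 complex. After 60 min at room temperature with 5 nM streptavidin-XL665 and 0.055 ng/ul terbium anti-His, ratiometric 665/545 nm emission (Ex 340 nm) normalized to controls.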
An asterisk follows results filed as active. In the library only some 1.1% were active in any assay of this set; here they are far more common. Unless noted, no stated cut-off is given here; in the data, active means activity change below about -65%; inconclusive means mostly about -30% to -63%; inactive means weaker than that.

Cc1c2ccncc2cc2c1[nH]c1ccccc12 was read as Six1-Eya2 blk -6, CtBP-E1A inh 2 and uPA surface inh -3%.
COc1ccc(/C=C/C(=O)NC(=S)Nc2ccc(S(=O)(=O)Nc3ccc(OC)nn3)cc2)cc1 was read as Six1-Eya2 blk inconclusive, Mito fusion yeast -5%, CtBP-E1A inh -77* and uPA surface inh -13%.
Screening Cc1nn(-c2ccccc2)c(C)c1/C=C/C(=O)OCC(=O)NC1CCS(=O)(=O)C1 (stereo not given) returned Six1-Eya2 blk -3, Mito fusion yeast -8%, CtBP-E1A inh -75*, uPA surface inh 0% and MBNL1-CUG inh 7%.
Screening CCCCNC(=O)c1nc(C2CCN(S(=O)(=O)c3ccc(OC(F)(F)F)cc3)CC2)oc1-c1ccccc1 returned Six1-Eya2 blk 5 and CtBP-E1A inh 4.
`COC(=O)c1c(C)[nH]c(C=O)c1-c1ccccc1` gave Six1-Eya2 blk 2, Mito fusion yeast 10%, CtBP-E1A inh -12 and uPA surface inh -2%.
For COc1cccc(-c2cccc3c2NC(=O)C3(C)Cc2ccccc2F)c1 (stereo not given) the results were Six1-Eya2 blk 1 and CtBP-E1A inh 1.
`C/C(=N\NC(=O)c1cc2ccccc2cc1O)c1ccccn1` gave Six1-Eya2 blk -23, Mito fusion yeast -25%, CtBP-E1A inh -21, uPA surface inh 1% and MBNL1-CUG inh 17%.
For CC(CC(=O)N1CCN(C(=O)c2ccccc2)CC1)c1ccccc1 (stereo not given) the results were Six1-Eya2 blk -19, Mito fusion yeast -5%, CtBP-E1A inh -12, uPA surface inh -6% and MBNL1-CUG inh -6%.
`COc1ccc(CCC(=O)Nc2ncc(C)s2)cc1OC` gave Six1-Eya2 blk 1, Mito fusion yeast -4%, CtBP-E1A inh -1, uPA surface inh 10% and MBNL1-CUG inh 3%.
Screening COc1ccccc1NC(=O)C1=C(C)NC2=C(C(=O)CC(c3ccc(OC)c(OC)c3)C2)C1c1coc2ccccc2c1=O (stereo not given) returned Six1-Eya2 blk -78*, Mito fusion yeast 8%, CtBP-E1A inh -20, uPA surface inh 7% and MBNL1-CUG inh 15%.
For O=C(Nc1ccccc1F)n1ncc2cc(Cl)ccc21 the results were Six1-Eya2 blk -11, Mito fusion yeast 5.6µM*, CtBP-E1A inh -21, uPA surface inh -3% and MBNL1-CUG inh -2%.
Screening CC(C)(C)c1ccc(NC(=O)C2CCCN(c3cnccn3)C2)cc1 (stereo not given) returned Six1-Eya2 blk -9, Mito fusion yeast 13µM*, CtBP-E1A inh -3, uPA surface inh -13% and MBNL1-CUG inh 0%.
COc1cc(NC(=O)c2cc(=O)[nH]c3ccc(S(=O)(=O)N4CCOCC4)cc23)cc(OC)c1 was read as Six1-Eya2 blk -6, Mito fusion yeast -7%, CtBP-E1A inh 1 and uPA surface inh 13%.
Screening Cc1cc(=O)n2nc(N3CCC(C(=O)NCc4ccc(Cl)cc4)CC3)sc2n1 returned Six1-Eya2 blk -65*, Mito fusion yeast 0%, uPA surface inh -20% and MBNL1-CUG inh -1%.
For COC(=O)CCCn1cc(CN2CC(N3CCN(C4CCN(C)CC4)CC3)CS2(=O)=O)nn1 (stereo not given) the results were Six1-Eya2 blk 7 and CtBP-E1A inh -4.
For CN1CCn2cnc(C(=O)NCCCCCNC(=O)OC(C)(C)C)c2C1=O the results were Six1-Eya2 blk -3 and CtBP-E1A inh -3.
Screening COc1ccc(Nc2nnc(-c3ccc(C(N)=O)cc3)c3ccccc23)cc1 returned Six1-Eya2 blk -83*, Mito fusion yeast 1%, CtBP-E1A inh 5, uPA surface inh 0% and MBNL1-CUG inh inconclusive.
Screening CCc1ccc(/C(C)=N/NC(=O)c2ccccn2)cc1 returned Six1-Eya2 blk -6, Mito fusion yeast -4%, CtBP-E1A inh 5, uPA surface inh inconclusive and MBNL1-CUG inh -6%.
O=C(/C=C/c1cccc([N+](=O)[O-])c1)c1ccc([N+](=O)[O-])o1 was read as Six1-Eya2 blk 1, CtBP-E1A inh 1 and uPA surface inh inconclusive.
`Cc1cc2occ(CC(=O)NCc3cccs3)c2cc1C(C)C` gave Six1-Eya2 blk 2, Mito fusion yeast 16µM*, CtBP-E1A inh 4, uPA surface inh -1% and MBNL1-CUG inh 10%.

Compound activity deposited in PubChem by National Center for Advancing Translational Sciences (NCATS).
